Screens as filed in PubChem.
Pol iota inh = DNA polymerase iota (human) inhibition | Pol iota fluorescent replication assay, 10 min | AID 588590 | Potency, µM (doses to about 115 µM), inactives show at the top dose activity, negative = inhibition, most hits filed as inhibitors | 1% of 390,000 active | Q9UNA4
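Fluorescent replication assay read twice, at 0 min and 10 min after adding 50 nM (final) substrate. Enzyme (10 nM) and compounds were first incubated 15 min at room temperature; enzyme-free buffer wells were negative controls.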
FEN1 inh = inhibitors of human flap endonuclease 1; 0.35% of 390,000 active; P39748; Recombinant FEN1 flap cleavage, fluorescence, 15 min; Potency, µM (series often up to 114 µM), without a hit: at the highest dose activity change, negative = inhibition, actives largely listed as inhibitors; also: % is scaled to controls: 0 for no effect and ±100 for the full control effect; nearly all actives have a fitted effect of over 65% in size
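Nuclease activity of 10 nM FEN1 was measured after 15 min of room-temperature exposure to titrated compounds, by adding 50 nM flap substrate and reading plates at 0 and 15 min.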
Pol eta inh = inhibitors of human DNA polymerase eta | Q9Y253 | recombinant Pol eta, fluorescent DNA replication assay | Potency, µM (top dose mostly 114 µM), for the others: at the highest dose activity change, negative = inhibition, actives largely listed as inhibitors | 1.2% of 390,000 active; also: % is scaled to controls: 0 for no effect and ±100 for the full control effect
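Fluorescent replication assay: 50 nM final substrate added after a 15 min room-temperature compound preincubation with 10 nM enzyme. Signal taken at 0 min and again at 10 min.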
POLK inh = inhibitors of human DNA polymerase kappa. Potency, µM (top dose mostly 107 µM), inactives show at the top dose activity, negative = inhibition, usual class: inhibitors. AID 588579. 0.53% of 400,000 active. purified Pol kappa, fluorescent DNA synthesis assay, 10 min; also: % is scaled to controls: 0 for no effect and ±100 for the full control effect
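Here, compound and 10 nM enzyme are combined for 15 min at room temperature; adding 50 nM substrate (final) starts DNA synthesis, tracked by fluorescence at 0 and 10 min against buffer-only wells.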
WRN helicase inh = WRN helicase (human) inhibition; 0.46% of 360,000 active; WRN helicase unwinding, fluorescent forked duplex, kinetic; AID 651768; Potency, µM (titrated, usually from 114 µM), for inactives: at the highest dose activity change, negative = inhibition, usual class: inhibitors; Q14191; also: % is scaled to controls: 0 for no effect and ±100 for the full control effect; nearly all actives have a fitted effect of over 55% in size
Target sequence (Q14191 whole entry, looked up): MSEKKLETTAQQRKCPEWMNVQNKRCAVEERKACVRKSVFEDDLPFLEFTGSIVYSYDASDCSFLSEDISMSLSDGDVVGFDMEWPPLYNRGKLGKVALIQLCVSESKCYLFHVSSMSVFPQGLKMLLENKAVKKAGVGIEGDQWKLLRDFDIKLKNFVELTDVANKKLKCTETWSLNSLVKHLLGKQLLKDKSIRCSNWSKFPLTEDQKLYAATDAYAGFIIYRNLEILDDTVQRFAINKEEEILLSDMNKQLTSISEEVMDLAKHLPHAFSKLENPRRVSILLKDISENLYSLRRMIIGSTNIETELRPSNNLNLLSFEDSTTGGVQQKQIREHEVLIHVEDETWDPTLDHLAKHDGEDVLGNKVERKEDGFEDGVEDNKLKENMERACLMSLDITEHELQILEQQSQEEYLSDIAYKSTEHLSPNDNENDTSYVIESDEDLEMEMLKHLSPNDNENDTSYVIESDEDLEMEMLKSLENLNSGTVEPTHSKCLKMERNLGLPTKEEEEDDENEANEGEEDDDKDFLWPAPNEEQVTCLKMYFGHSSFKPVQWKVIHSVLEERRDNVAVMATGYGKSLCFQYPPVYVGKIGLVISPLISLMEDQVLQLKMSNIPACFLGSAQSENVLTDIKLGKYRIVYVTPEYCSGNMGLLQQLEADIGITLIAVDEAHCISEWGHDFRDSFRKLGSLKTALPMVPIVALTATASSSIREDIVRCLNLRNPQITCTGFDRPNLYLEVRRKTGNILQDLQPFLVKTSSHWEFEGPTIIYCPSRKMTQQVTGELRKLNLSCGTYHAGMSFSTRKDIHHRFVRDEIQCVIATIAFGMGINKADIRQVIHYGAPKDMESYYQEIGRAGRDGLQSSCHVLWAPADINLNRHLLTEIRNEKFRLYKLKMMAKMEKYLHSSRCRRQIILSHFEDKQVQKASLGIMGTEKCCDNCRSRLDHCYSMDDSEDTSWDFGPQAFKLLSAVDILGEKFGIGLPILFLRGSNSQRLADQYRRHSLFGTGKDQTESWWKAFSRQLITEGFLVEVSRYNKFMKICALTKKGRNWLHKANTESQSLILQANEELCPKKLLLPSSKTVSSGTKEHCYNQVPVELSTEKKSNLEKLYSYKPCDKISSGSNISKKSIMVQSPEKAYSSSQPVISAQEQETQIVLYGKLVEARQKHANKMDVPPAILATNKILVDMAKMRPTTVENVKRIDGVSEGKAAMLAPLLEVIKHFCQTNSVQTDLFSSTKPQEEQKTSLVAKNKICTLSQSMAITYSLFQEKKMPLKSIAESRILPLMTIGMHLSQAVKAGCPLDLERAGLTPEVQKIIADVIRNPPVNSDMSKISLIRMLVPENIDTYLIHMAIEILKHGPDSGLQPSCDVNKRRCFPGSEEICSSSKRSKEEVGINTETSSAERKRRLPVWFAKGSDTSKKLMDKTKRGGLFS
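Kinetic red-fluorescence monitoring (525/598 nm) tracks WRN helicase activity after 100 nM fluorophore-quencher forked duplex and 2 mM ATP are added to 20 nM enzyme pretreated 15 min at room temperature with compound.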
Pol beta inh = blocks human DNA polymerase beta activity; Potency, µM (titrated, usually from 114 µM), for the others: at the top dose activity change, negative = inhibition, most hits filed as inhibitors; AID 485314; Pol beta primer extension/strand displacement, fluorescence kinetic; 1.3% of 340,000 active; P06746; also: % is scaled to controls: 0 for no effect and ±100 for the full control effect
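Human Pol beta at 10 nM; strand-displacement substrate 50 nM final. Compound exposure 15 min at room temperature before start, reaction 10 min at room temperature.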
Numbers without * were called inactive; ? = inconclusive; nt = not tested or not shown; ! = not active in a repeat; [ ] = another dose, or the depositor's remark. This is a sample that favours compounds with a hit; in the whole collection about 2.4% have one here. Calls follow the shape of the dose curve; as a rule, active = well fitted curve in the direction sought with a large enough effect; inconclusive = small, poorly fitted or top-dose-only effect, or another doubt; inactive = no such curve, though single readings can be large; an effect the other way counts as inactive or inconclusive. Potency is read from the fitted curve at half-maximal effect.

SMILES | Pol iota inh | FEN1 inh | Pol eta inh | POLK inh | WRN helicase inh | Pol beta inh
Cc1c(C(=O)N(Cc2ccco2)Cc2ccccc2Cl)oc2ccc(F)cc12 | -10.9% | -14.5% | -5.9% | -0.7% | nt | -8.9%
O=[N+]([O-])c1cccc2cn[nH]c12 | -8.6% | ? | -10.4% | -11.3%[60.1 µM] | 4.1% | -0.6%
COc1ccc(N2CCN(C(=O)COc3ccc4ccccc4c3)CC2)cc1 | 8.3% | 8.5% | 5.4% | -6.3% | 2.8% | 7.6%
COc1cc2nc(CC(O)c3nc4cc(OC)c(OC)cc4[nH]3)[nH]c2cc1OC (configuration not stated) | 3.16µM* | ? | nt | 10µM* | nt | nt
O=C(C#Cc1ccccc1)c1ccc([N+](=O)[O-])cc1 | 34.4% | -3.1% | -13.9% | 2.5% | 31.6µM* | 16.2%
Cc1ccc(C2=NN(C(=O)CCCC(=O)O)C(c3ccco3)C2)cc1 (configuration not stated) | 65.3% | 3.0% | -12.2% | -1.3% | -7.1% | 89.1µM*
O=C(N/N=C/c1ccc([N+](=O)[O-])o1)C1CC1 | 22.4µM* | 8.7% | 39.8µM* | -27.9% | 0.5%[11.6 µM] | 17.8µM*
COc1cc(/C=C/C(=O)N2CCCCC2=O)cc(OC)c1OC | nt | nt | nt | -9.4%[19.4 µM] | nt | nt
COc1cc(OC)c(/C=C/c2cc3c4ccccc4ccc3[n+](C)c2)c(OC)c1 | 1.6% | ? | nt | -0.4% | nt | nt
COC1=C(Br)C(=O)c2ncccc2C1=O | 1.26µM* | ? | 3.16µM* | -11.0% | 10µM* | nt
O=C(NCc1ccccc1)C1=C[C@@H](c2ccc(Br)cc2)C[C@@H](OCCCCO)O1 | 8.3% | -8.8% | -14.2% | -0.5% | -6.8% | -2.4%
O=C1C(=O)c2ccccc2C(O)=C1CCCCl | 14.1µM* | ? | ? | -9.2% | 12.7% | 30.0%
COc1ccc(N2CCN(c3ccc(-c4nc(-c5ccccc5)no4)cc3[N+](=O)[O-])CC2)cc1 | 23.7% | -9.6% | -18.5% | -7.3% | nt | -1.8%
CCCn1ccc2c(OCC(=O)Nc3ccc(F)cc3F)cccc2c1=O | 47.1% | 11.7% | -20.9% | -0.9%[60.1 µM] | nt | 1.5%
O=C(CSc1ccc2c(c1)OCCO2)NCc1ccco1 | ? | -10.9% | ? | ? | -13.5% | 39.8µM*
COC(=O)c1ccccc1NC(=O)c1cc2ccccn2n1 | 17.6% | -8.2% | -11.0% | 6.6% | nt | ?
COC(=O)CCC(=O)OC1(C)C(=O)C2=CN(C3CC3)C(c3ccc(OC)cc3)=CC2=C(Br)C1=O (configuration not stated) | ? | -1.6% | 79.4µM* | -23.7% | -8.0% | nt
Cc1cc2c([nH]c3ccccc32)c(C)n1 | 26.9% | -16.8% | -18.4% | -14.2% | 6.9% | 14.2%
COC(=O)C[C@H]1c2ccccc2S(=O)(=O)N1c1ccc(N(C)C)cc1 | 27.0% | -0.9% | nt | 9.5% | nt | nt
O=C(CNC1=NCCS1)c1c[nH]c2ccccc12 | -18.9% | -9.9% | nt | -9.0% | nt | nt
Cc1ccc(F)cc1NC(=O)COC(=O)c1ccc(S(C)(=O)=O)c([N+](=O)[O-])c1 | 3.8% | 13.8% | nt | -2.3% | nt | nt
C#C[C@]1(O)CC[C@@H]2[C@H]3CCC4=CC(=O)CC[C@H]4[C@H]3C(=C)C[C@@]21CC | nt | nt | nt | -7.5%[19.4 µM] | nt | nt
COc1cc(/C=C/C(=O)O)cc(S(=O)(=O)NCc2ccco2)c1OC | 84.2% | 9.2% | -14.8% | -3.5% | -1.2% | 2.3%
N/C(=N\c1nc(CSc2nnnn2-c2ccccc2)cc(=O)[nH]1)Nc1ccccc1 | nt | nt | nt | nt | nt | -0.5%
CCOC(=O)C(C(=O)OCC)c1cc(Br)c2noc3c2c1C(=O)c1ccccc1-3 | ? | ? | 8.91µM* | ? | ? | 79.4µM*
SMILES | Pol iota inh | FEN1 inh | Pol eta inh | POLK inh | WRN helicase inh | Pol beta inh
Cc1cc(-c2n[nH]c(=S)n2/N=C/c2ccc(Br)s2)n[nH]1 | ? | 0.5% | -11.9% | -4.1% | -15.9% | 43.7%
O=[N+]([O-])c1cc2oc3c(c2c(C=NCc2ccncc2)c1O)CCCC3 | ? | -25.0% | ? | ? | ? | 17.8µM*
O/N=C(/CBr)c1ccc2ccccc2c1 | 1.7% | -4.8% | nt | -26.3% | nt | nt
O=C(O)c1ccc(O)c(O)c1 | ? | 5.1% | -5.1% | -7.4% | 4.7% | 25.1µM*
CCOc1ccccc1NS(=O)(=O)c1cn(C)nc1C | 89.1µM* | 5.7% | -16.4% | -2.5% | 4.9%[57.1 µM] | -9.4%
CCOC(=O)COc1ccc(C(=O)c2ccccc2)c(O)c1 | ? | 5.2% | -12.0% | 3.2% | -1.8% | 12.1%
O=C(Cn1cnc2c(oc3ccccc32)c1=O)Nc1ccc(F)cc1F | -2.2% | 0.2% | -5.4% | -18.3% | nt | 7.2%
Nc1nnc(-c2cc3c(ccc4ccccc43)oc2=O)s1 | nt | nt | nt | nt | nt | 22.4µM*
CC(=O)Nc1ccc(S(=O)(=O)Oc2cccc(/C=C3\SC(N)=NC3=O)c2)cc1 | 62.2% | -9.4% | -1.1% | 7.8% | 79.4µM* | -7.2%
CCOC(=O)c1c(N)n(C2CC(C)(C)NC(C)(C)C2)c2nc3ccccc3nc12 | ? | -20.9% | -6.3% | -8.3% | 20.5% | 28.2µM*
CCS(=O)(=O)c1ncc(Cl)c(C(=O)N2CCN(c3cccc(Cl)c3)CC2)n1 | -20.1% | -13.8% | -11.5% | 0.0% | nt | -25.2%
O=C(Nc1cc(Sc2ccccn2)cc([N+](=O)[O-])c1)c1ccc([N+](=O)[O-])cc1 | 0.0% | -26.5% | ? | -2.4% | 31.6µM* | 3.1%
Cc1ccc2oc(-c3cccc(NC(=S)NC(=O)/C=C/c4ccco4)c3)nc2c1 | ? | -15.6% | 12.6µM* | ? | ? | 44.7µM*
CCC(C(=O)Nc1cc(-c2nc3cccnc3s2)ccc1C)c1ccccc1 (configuration not stated) | 7.3% | ? | 6.0% | -6.2% | nt | 6.5%
CCc1cccc(NC(=O)CSc2n[nH]c(-c3ccccc3Cl)n2)c1 | -9.5% | -15.3% | -7.7% | -12.7%[60.1 µM] | nt | -23.3%
Cc1[nH]nc2c1C(c1ccc(-c3ccccc3C#N)o1)C(C#N)=C(N)O2 (configuration not stated) | 10.4% | 2.1% | 4.4% | 4.0% | -31.5% | 56.2µM*
COc1ccc(Cl)cc1NC(=O)CSc1sc2c(O)cc(=O)[nH]c2c1C#N | 25.1µM* | -35.6% | 25.1µM* | ? | ? | -14.1%
